Screen size: about 33,000 compounds; about 95 (0.3%) were called active. This is one part of a sample in which actives are shown more often than they occur.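 How the source made its calls: active means inhibition above 40% in the primary screen; inactive means the rest.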
target: Coagulation factor XI (Homo sapiens) (UniProt P03951); experiment: human FXIa protease inhibitors, primary screen, biochemical, single compound per well (AID 687); details: purified human FXIa, fluorogenic AMC substrate cleavage; at 10 µM; stronger effect = higher value;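 further: 0% = enzyme without compound and 100% = blank wells lacking enzyme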
Sequence (P03951 19-387 limits assumed): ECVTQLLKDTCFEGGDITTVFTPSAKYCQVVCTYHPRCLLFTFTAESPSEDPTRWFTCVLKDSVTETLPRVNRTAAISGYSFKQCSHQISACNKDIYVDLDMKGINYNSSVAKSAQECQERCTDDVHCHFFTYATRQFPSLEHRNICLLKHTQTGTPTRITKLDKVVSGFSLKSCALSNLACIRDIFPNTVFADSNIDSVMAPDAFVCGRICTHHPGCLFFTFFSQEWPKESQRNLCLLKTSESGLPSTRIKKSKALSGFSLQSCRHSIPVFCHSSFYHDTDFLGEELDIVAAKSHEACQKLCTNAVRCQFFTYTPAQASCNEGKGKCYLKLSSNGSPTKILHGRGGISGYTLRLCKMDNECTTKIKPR
Sequence (P03951 388-625 limits assumed): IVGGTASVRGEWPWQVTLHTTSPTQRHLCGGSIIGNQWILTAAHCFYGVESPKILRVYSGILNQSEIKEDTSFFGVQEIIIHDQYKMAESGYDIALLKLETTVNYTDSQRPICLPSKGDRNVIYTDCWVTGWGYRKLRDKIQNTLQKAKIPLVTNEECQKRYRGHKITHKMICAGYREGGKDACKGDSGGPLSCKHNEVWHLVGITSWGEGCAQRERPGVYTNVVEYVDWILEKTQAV

Structure (SMILES)	inhibition
Cc1ccc(CNC(=O)CCNS(=O)(=O)c2cccc3nonc23)cc1	-10.4% (inactive)
O=C(Cc1ccc(-n2c(=O)[nH]c3ccccc3c2=O)cc1)N1CCN(c2cccc(Cl)c2)CC1	3.03% (inactive)
N#Cc1c(N)nc2c3c(sc(=N)c2c1N)NC(=O)CC3c1ccccc1Cl (stereo not drawn)	40.9% (active)
CCCNC(=O)NCc1ccc(N2CCCC2=O)cc1	-4.89% (inactive)
S=c1nccc(-c2cc(Cl)sc2Cl)[nH]1	3.11% (inactive)
CCOc1ccc(NC(=O)CCS(=O)(=O)c2ccc3c(c2)CCCN3C(=O)CC)cc1	19.3% (inactive)
CCc1ccc(CNC(=O)C2CC(=O)N(CCc3ccc(C)cc3)C2)cc1 (stereo not drawn)	1.74% (inactive)
CC1CN(S(=O)(=O)c2ccccc2)C(C)CN1S(=O)(=O)c1ccccc1 (stereo not drawn)	1.71% (inactive)
CCOc1ccc(C(=O)NCCCN2CCCC2=O)cc1	-9.62% (inactive)
CC(C)C(=O)NC(NC(=S)NC1CCS(=O)(=O)C1)C(Cl)(Cl)Cl (stereo not drawn)	0.31% (inactive)
Cc1nnc(SCC(=O)N2CCc3ccccc3C2)s1	21.3% (inactive)
COc1ccc(N(CC(=O)NC2CCCCC2)S(=O)(=O)c2c(C)[nH]c(=O)[nH]c2=O)cc1	8.86% (inactive)
CCc1nc(N2CCN(c3nc(C)cc(C)n3)CC2)c2oc3ccccc3c2n1	-4.81% (inactive)
COc1ccc2oc(=O)c(C(=O)N3CCCc4ccccc43)cc2c1	2.52% (inactive)
CC1(C)Cc2c(sc3nc(SCC(=O)NCc4ccccc4)n(-c4ccccc4)c(=O)c23)CS1	1.32% (inactive)
Cc1ccc(-c2csc(NC(=O)c3cccs3)n2)cc1	-11.7% (inactive)
CCCC(=O)C1CCN(Cc2ccccc2)CC1	9.51% (inactive)
COc1ccc(-c2cc3nc(C)c(CCC(=O)NC(C)CCc4ccco4)c(C)n3n2)c(OC)c1 (stereo not drawn)	0.38% (inactive)
CC(C)(C)Oc1ncc(Br)c(OC(C)(C)C)n1	-4.12% (inactive)
COc1ccccc1NC(=O)C1CCCN(c2cc(C)nc3ncnn23)C1 (stereo not drawn)	-7.53% (inactive)
COc1ccc(-n2nc3c(c2NC(=O)Cc2cccc(C)c2)CS(=O)C3)cc1 (stereo not drawn)	4.35% (inactive)

Structure (SMILES)	inhibition
CCNC(=O)N1CCNC(=O)C1CC(=O)Nc1ccc(C(=O)OCC)cc1 (stereo not drawn)	-0.73% (inactive)
CCOC(=O)c1ccc(COC(=O)c2cc(=O)[nH]c3ccccc23)o1	0.06% (inactive)
Cc1cccc(NC(=O)CN2C(=O)CNC2=O)c1	7.39% (inactive)
Cc1ccc(-c2noc(CSc3nnc(-c4ccncc4)n3-c3ccc(F)cc3)n2)cc1	4.76% (inactive)
COc1ccc(C(=O)NNC(=O)c2cnccn2)cc1[N+](=O)[O-]	-1.41% (inactive)
Cc1ccccc1N1CCN(CCCOc2ccc3c(C)cc(=O)oc3c2)CC1	3.75% (inactive)
Cc1cccc(C)c1NC(=O)CCCSc1nnc(-c2ccco2)n1-c1ccccc1	-0.71% (inactive)
O=c1c2ccccc2nc(N/N=C/c2ccccc2)n1O	6.82% (inactive)
C=CCN(C(=O)Cn1ncc2c1-c1cc(C)ccc1OC2)c1ccccc1	7.94% (inactive)
O=C(CCN1c2ccccc2Sc2ccccc21)Nc1ccccc1	-11.6% (inactive)
CC(NC(=O)Nc1ccccc1)c1ccccc1 (stereo not drawn)	-3.02% (inactive)
O=C(CN1CCN(C(=O)c2ccco2)CC1)Nc1ccc2c(c1)OCO2	-13.2% (inactive)
O=C(Nc1ccc(Sc2ccc(Br)cc2)cc1)c1ccco1	5.67% (inactive)
CCCOc1cccc(C(=O)Nc2nnn(CCC)n2)c1	-6.61% (inactive)
CCN1CC=C2C(C#N)=C(N)C(C#N)(C#N)[C@H](c3ccoc3)[C@H]2C1	1.2% (inactive)
O=C(NCCOc1ccccc1)c1ccccc1	-5.53% (inactive)
CC(C)C(c1nnnn1Cc1ccccc1)N1CCC(C(N)=O)CC1 (stereo not drawn)	3.2% (inactive)
Cc1cc(C)n(C(=O)CCNC(=O)c2ccccc2Cl)n1	-5.37% (inactive)
O=C(NCc1ccc2c(c1)OCO2)C12CC3CC(CC(C3)C1)C2	-3.87% (inactive)
CCC(CC)C(=O)N1CC(=O)Nc2ccc(Br)cc2C1c1ccccc1 (stereo not drawn)	-3.26% (inactive)
COC(=O)c1cccc(N(C(=O)c2ccco2)C(C(=O)NC2CCCC2)c2ccco2)c1 (stereo not drawn)	-11.4% (inactive)

Structure (SMILES)	inhibition
CC1=NN(C(C)C)C(=O)C1	28.4% (inactive)
Cc1cccc(N2CCN(C(=O)c3cnn4c(C(F)F)cc(-c5ccccc5)nc34)CC2)c1C	3.2% (inactive)
CCCC(O)(c1ccc(OC)cc1)C(CN(C)C)c1ccccc1 (stereo not drawn)	-1.37% (inactive)
CCCCN1C(=O)CC(N2CCOCC2)C1=O (stereo not drawn)	4.69% (inactive)
Cc1ccnc(NC(=O)c2ccc(NC(=O)c3ccco3)cc2)c1	1.44% (inactive)
Cc1cccc(Cn2c(SCCO)nc3c2c(=O)n(C)c(=O)n3C)c1	-5.34% (inactive)
COC(=O)C1=C(C)Nc2ncnn2C1c1cccnc1 (stereo not drawn)	-8.85% (inactive)
Cn1nnnc1SCC(=O)N1CCN(C(c2ccccc2)c2ccccc2)CC1	-3.99% (inactive)
COc1ccc(Cl)cc1C(=O)Nc1ccc(N(C)C(C)=O)cc1	13.5% (inactive)
COn1c(=O)c(=O)n(OC)c2ccccc21	3.76% (inactive)
CCOc1c(Cl)cc(/C=N/O)cc1OC	-2.81% (inactive)
O=C(NCc1ccccc1)[C@@H]1CSC2c3ccccc3C(=O)N21 (stereo partly drawn)	-6.84% (inactive)
CCc1ccc(CNC(=O)CCc2nc(-c3cccs3)no2)cc1	5.18% (inactive)
Cc1cc(C)nc(N2C(=O)CC(Cc3ccccc3)C2=O)n1 (stereo not drawn)	-0.09% (inactive)
Cc1cccc(N2CCN(S(=O)(=O)c3ccc4[nH]c(=O)c(=O)[nH]c4c3)CC2C)c1 (stereo not drawn)	-6.46% (inactive)
O=C(c1ccc(CN2CCOCC2)cc1)N1CCN(c2ccccc2F)CC1	3.59% (inactive)
COc1ccc(-n2nc(C(=O)NCC(=O)Nc3cccc(C)n3)c3ccccc3c2=O)cc1	-9.02% (inactive)
CCOC(=O)c1ccccc1NS(=O)(=O)c1ccc(OC)cc1	-1.8% (inactive)
Cc1ccc(OCC(=O)Nn2cnc3ccccc32)cc1	13.2% (inactive)
COC(=O)c1cccc(-n2[nH]nnc2=S)c1	8.73% (inactive)
COc1ccc(CCN(C)CCN2C(=O)c3ccccc3C2=O)cc1OC	-0.63% (inactive)

From PubChem BioAssay AID687 (PCMD, 2007)
